# Experimental data taken from ChEMBL document CHEMBL1157539, “Thousands of chemical starting points for antimalarial lead identification” (Nature, 2010).
# Test system: Plasmodium falciparum
# Test: GSK_TCMDC: Inhibition of Plasmodium falciparum Dd2 in whole red blood cells, using parasite LDH activity as an index of growth. Test compounds present at 2uM
# Type: functional
row,Compound,Inhibition [%]
1,O=C(Nc1cccc(CN2CCCN(Cc3ccccc3)CC2)c1)c1ccc(Cl)c(Cl)c1.O=C(O)C(F)(F)F,16
2,CC1CCN(C(=O)C(Cc2c[nH]c3ccccc23)NS(=O)(=O)c2ccc(Cl)cc2)CC1 (stereo not given),99
3,CCCCCCCN1CCC(CCNc2ccnc3ccc(OC)cc23)CC1,86
4,O=C(O)C(F)(F)F.O=c1[nH]ccc2nc(N[C@@H]3CCCNC3)nc(Nc3ccc(S(=O)(=O)N4CCOCC4)cc3)c12,99
5,O=C(CSc1nc2ccc([N+](=O)[O-])cc2s1)Nc1ccccc1-c1ccccc1,49
6,Nc1c(Cl)cc(C(O)CNCCCCCCOCCc2ccc(O)cc2)cc1Cl.O=C(O)/C=C/C(=O)O (stereo not given),97
7,CC1(CCCCN2CCC(c3c[nH]c4cnccc34)CC2)C(=O)Nc2cccc(Cl)c21 (stereo not given),0
8,Cc1cccc(C)c1CNc1cccc(-c2nc(C)c(C)[nH]2)c1.Cl,44
9,CCCCOC(=O)[C@H](CCC)NC(=O)c1ccc(NS(=O)(=O)c2ccc3nc(N)[nH]c(=O)c3c2)cc1,3
10,COc1ccc(CCn2c(=N)c(C(=O)NCc3cccnc3)cc3c(=O)n4ccccc4nc32)cc1,5
11,CCOC(=O)N(C)/N=C/[C@H](CCc1ccccc1)NC(=O)[C@H](CC(C)C)NC(=O)c1cc2cccc(OC)c2o1,70
12,COc1ccc(N(C)Cc2cnc3nc(N)nc(N)c3n2)cc1,0
13,CNCCNCc1cccc(-c2ccc(-c3nc4ccccc4[nH]3)cc2)c1.O=C(O)C(F)(F)F,27
14,COc1cc(COc2c(C)nc(N)nc2N)cc(OC)c1OC.Cl,0
15,Cc1ccc(C)c2sc(N(CCCn3ccnc3)C(=O)C=Cc3cccs3)nc12.Cl,93
16,COc1c(C2CCN(CCN3CCC(NC(=O)c4ccc(-c5ccc(C(F)(F)F)cc5)cc4)CC3)CC2)ccc2c1CCCC2,35
17,CCOC(=O)C(C)(C)Oc1ccc(CN(Cc2ccc(CC(C)C)cc2)C(=O)Nc2ccc(F)cc2F)c(OC)c1,96
18,CCc1cc2c(Sc3nnc(N)s3)ncnc2s1,65
19,O=C(/C=C/c1ccc(Cl)c(Cl)c1)NCCCCCN1CCC(CCNC(=O)c2snnc2-c2ccccc2)CC1,1
20,CN1CCC(C(=O)Nc2ccc(-c3cccc(-c4nc5cc(C(F)(F)F)ccc5[nH]4)c3)cc2)CC1,97

row,Compound,Inhibition [%]
1,Cc1ccc2c(c1)C1(CC(=O)N(CCc3scnc3C)C1=O)C(=O)N2Cc1ccccc1 (stereo not given),73
2,O=C(O)C(F)(F)F.O=[N+]([O-])c1cccc(CNCC2CCN(Cc3ccc(C(F)(F)F)cc3)CC2)c1,23
3,CN1CCC[C@H]1COc1ccc(CN2CC[C@H](NC(=O)c3ccc(Cl)c(Cl)c3)C2)cc1Br.O=C(O)C(F)(F)F,20
4,Cc1ccc(C(=O)Nc2ccc(C)c(OC3CCN(CCC(C)C)C3)c2)cc1.O=C(O)C(F)(F)F (stereo not given),53
5,COc1ccc2[nH]ccc(=NN=Cc3ccncc3)c2c1,95
6,CC(C)Cn1cc(C2CCN(CCN3CCC(CNC(=O)c4ccc(-c5ccc(C#N)cc5)cc4)CC3)CC2)c2ccccc21,98
7,O=C(/C=C/c1ccc(C(F)(F)F)cc1)NCCCCCN1CCN(C(=O)Nc2ccc(Cl)c(Cl)c2)CC1,0
8,CS(=O)(=O)c1ccc(CCNCc2ccc(-c3ccc(CN(C(=O)C4CCCC4)C4CCN(Cc5ccccc5)CC4)cc3)nc2)cc1.O=C(O)C(F)(F)F,20
9,COc1ccc(Cc2c(C)nc3nc(N)nc(N)c3c2C)cc1OC.Cl,0
10,COc1cc(-c2nc(-c3ccccc3)c(-c3ccccc3)[nH]2)cc(OC)c1O,90
11,Cc1cc(Nc2ccc(C)c(Cl)c2)n2nc(C(F)(F)F)nc2n1,97
12,CCCCCn1c(Sc2ccc(C#N)c([N+](=O)[O-])c2)nnc1-c1ccc(OC)cc1,44
13,C(=Cc1ccccc1)C=NN=c1cc[nH]c2ccccc12,100
14,O=C(Nc1ccc(-c2nc3ccc(NC(=O)c4ccc(Br)cc4)cc3[nH]2)cc1)c1ccc(Br)cc1,4
15,O=C(Nc1ccc(Cl)cc1)N(CC1CC2CCC(C1)N2Cc1ccc(C(F)(F)F)cc1)c1ccc(N2CCOCC2)c(F)c1 (stereo not given),36
16,Br.CCOc1ccc(CCCON2C(=N)N=C(N)NC2(C)C)cc1,93
17,O=C(NC1CCCC1)c1cc2c(=O)n3ccccc3nc2[nH]/c1=N/CCc1ccccc1,61
18,O=C(/C=C/c1ccc(Cl)c(Cl)c1)N1CCC(CN2CCC(Cc3nc4ccccc4[nH]3)CC2)CC1,95
19,CCN(CC)CCn1c(=N)n(CC(O)c2ccc(Cl)c(Cl)c2)c2ccccc21.Cl (stereo not given),88
20,FC(F)(F)c1ccc(-c2cncc(-c3ccc(C(F)(F)F)cc3)n2)cc1,97
